PubChem BioAssay AID1159580 (chemical genetic matrix, 2015)
Out of some 5,500 compounds screened, about 2,000 (36%) were called active. About 18% were inconclusive and are not listed. Rule as the data show it: active = normalized growth mostly below about 0.91 (no sharp cut-off); inconclusive = no clear call, values can overlap the other calls; inactive = mostly above about 0.92. This is one part of the list.

Experiment: chemical genetic growth profiling, strain panel (AID 1159580);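 also: tested at 20 µM; growth read once vehicle control cultures reached saturation at 30 °C; 1 = growth at the plate median or of vehicle wells; lower values mean less growth of the strain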
Conditions: S. cerevisiae deletion strains, growth OD

Measured: normalized growth

O=C(O)C1CCCN(CCC=C(c2ccccc2)c2ccccc2)C1 (stereo not drawn)
inactive: locus YAL013W, strain DEP1, hits give low values 1.04 | locus YAL040C, strain CLN3, hits give low values 1.06 | locus YCL061C, strain MRC1 (second series), hits give low values 1.01 | locus YDR150W, strain NUM1, hits give low values 1.01 | locus YDR363W, strain ESC2, hits give low values 1.02 | locus YER002W, strain NOP16, hits give low values 1 | locus YGR078C, strain PAC10, hits give low values 1.02 | locus YGR229C, strain SMI1, hits give low values 1.04 | locus YMR263W, strain SAP30, hits give low values 1.01 | locus YMR307W, strain GAS1, hits give low values 1.01 | locus YNL153C, strain GIM3, hits give low values 1.08 | locus YNL175C, strain NOP13, hits give low values 0.999 | locus YNL197C, strain WHI3, hits give low values 1 | locus YNL224C, strain SQS1, hits give low values 0.997 | locus YNL322C, strain KRE1, hits give low values 1.05 | locus YOR083W, strain WHI5 (second series), hits give low values 1.04 | locus YPL055C, strain LGE1, hits give low values 1.03 | locus YPL241C, strain CIN2, hits give low values 1.01
